The supplement of paper PMC8975748
Structures can show the parent of a compound that is named as a salt.

test system: Saccharomyces cerevisiae BY4741 SeMeCo community; test: z-score of subpopulation abundance vs DMSO median, subpopulation auxotrophic for LM; higher = larger share of this subpopulation than in DMSO controls; conditions: 10 µM; 24 h; SM minimal medium; subpopulation (auxotrophy): LM
Experimental: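 Fluorescent four-plasmid SeMeCo (self-establishing metabolically cooperating S. cerevisiae BY4741 community; plasmids pH-mRuby2, pL-mWasabi, pU-eCFP, pM-TagRFP657) was grown 24 h in minimal SM medium with each Selleck FDA-approved drug at 10 µM in 384-well plates. Cells were fixed and imaged by high-content confocal microscopy. For each auxotrophic subpopulation (and the prototroph), a z-score gives the deviation from the DMSO vehicle-control population median.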

| Structure (SMILES) | z-score of subpopulation abundance |
| --- | --- |
| Nc1ccc(S(=O)(=O)Nc2cnc3ccccc3n2)cc1 [Sulfaquinoxaline sodium] | 0.34 |
| CCOC(=O)CCC(=O)O[C@H]1[C@H](O[C@@H]2[C@@H](C)[C@H](O[C@H]3C[C@@](C)(OC)[C@@H](O)[C@H](C)O3)[C@@H](C)C(=O)O[C@H](CC)[C@@](C)(O)[C@H](O)[C@@H](C)C(=O)[C@H](C)C[C@@]2(C)O)O[C@H](C)C[C@@H]1N(C)C [Erythromycin Ethylsuccinate] | 3.22 |
| CCOC(=O)C1=C(COCCN)NC(C)=C(C(=O)OC)C1c1ccccc1Cl (stereo not given) [Amlodipine Besylate] | 6.36 |
| NC(=O)[C@@H]1CC[C@@H]2CN1C(=O)N2OS(=O)(=O)O [Avibactam sodium] | 0.78 |
| Cc1cnc(NC(=O)C2=C(O)c3ccccc3S(=O)(=O)N2C)s1 [Meloxicam] | -0.94 |
| COC(=O)Nc1nc2cc(Sc3ccccc3)ccc2[nH]1 [Fenbendazole] | 0.66 |
| CC(C)c1c(C(=O)Nc2ccccc2)c(-c2ccccc2)c(-c2ccc(F)cc2)n1CC[C@@H](O)C[C@@H](O)CC(=O)O [Atorvastatin] | -0.19 |
| O=S1(=O)CCN(CN2CCS(=O)(=O)NC2)CN1 [Taurolidine] | -0.78 |
| COc1ccc2[nH]c([S+]([O-])Cc3ncc(C)c(OC)c3C)nc2c1 (stereo not given) [Omeprazole Sodium] | -0.57 |
| CCN1CCN(C(=O)N[C@@H](C(=O)N[C@@H]2C(=O)N3C(C(=O)O)=C(CSc4nnnn4C)CS[C@H]23)c2ccc(O)cc2)C(=O)C1=O [Cefoperazone] | 1.36 |
| Cc1ccccc1OCC(O)CO (stereo not given) [Mephenesin] | 0.02 |
| Cc1nnc(SCC2=C(C(=O)O)N3C(=O)[C@@H](NC(=O)Cn4cc(Cl)c(=O)c(Cl)c4)[C@H]3SC2)s1 [Cefazedone] | -0.95 |
| CS(=O)(=O)c1ccc(C2=C(c3ccccc3)C(=O)OC2)cc1 [Rofecoxib] | 1.55 |
| O=C1C(N(CO)C(=O)NCO)N(CO)C(=O)N1CO (stereo not given) [Diazolidinyl urea] | -0.49 |
| CCc1cc(C(N)=S)ccn1 [Ethionamide] | 0.32 |
| C[C@H]1NCc2cc(-c3ccc4c(=O)c(C(=O)O)cn(C5CC5)c4c3OC(F)F)ccc21 [Garenoxacin] | 0.15 |
| C[C@](N)(Cc1ccc(O)c(O)c1)C(=O)O [Methyldopa] | -0.77 |
| CC(C)[N+](C)(CCOC(=O)C1c2ccccc2Oc2ccccc21)C(C)C [Propantheline bromide] | -0.04 |
| CC1(C)S[C@@H]2[C@H](NC(=O)Cc3ccccc3)C(=O)N2[C@H]1C(=O)O [Benzathine penicilline] | -0.93 |
| CC(C)NNC(=O)c1ccncc1 [Iproniazid] | 0.08 |

| Structure (SMILES) | z-score of subpopulation abundance |
| --- | --- |
| CC1(C)S[C@@H]2[C@H](NC(=O)[C@H](N)c3ccccc3)C(=O)N2[C@H]1C(=O)O [Ampicillin Trihydrate] | 0.29 |
| CC(=O)OCC1=C(C(=O)O)N2C(=O)[C@@H](NC(=O)Cc3cccs3)[C@H]2SC1 [Cephalothin] | 0.02 |
| Cc1ccc(Nc2c(F)cccc2Cl)c(CC(=O)O)c1 [Lumiracoxib] | 0.14 |
| CC(=O)OC1CC2(C)C(CC(O)C3C4(C)CCC(O)C(C)C4CCC32C)C1=C(CCC=C(C)C)C(=O)O (stereo not given) [Fusidine] | 2.09 |
| Cc1ncc([N+](=O)[O-])n1CCOC(=O)c1ccccc1 [Metronidazole Benzoate] | -0.57 |
| CO/N=C(\C(=O)N[C@@H]1C(=O)N2C(C(=O)O)=C(Cn3ccc(=N)n3CCO)CS[C@H]12)c1csc(N)n1 [Cefoselis Sulfate] | -0.08 |
| COc1cccc(-c2c(C)n(Cc3c(F)cccc3C(F)(F)F)c(=O)n(C[C@H](NCCCC(=O)O)c3ccccc3)c2=O)c1F [Elagolix Sodium] | -0.38 |
| Oc1cccc(O)c1 [Resorcinol] | -0.4 |
| CC(NCCC(c1ccccc1)c1ccccc1)c1ccccc1 (stereo not given) [Fendiline hydrochloride] | -0.45 |
| COc1cc(N)c(Cl)cc1C(=O)NC1CCN(CCCOc2ccc(F)cc2)CC1OC (stereo not given) [Cisapride hydrate] | -0.23 |
| CCCOc1ccc(C(=O)OCCN(CC)CC)cc1N [Proparacaine HCl] | -0.38 |
| COc1ccc(C(=O)NCc2ccc(OCCN(C)C)cc2)cc1OC [Itopride hydrochloride] | 0.86 |
| O=C(O[C@H]1CN2CCC1CC2)N1CCc2ccccc2[C@@H]1c1ccccc1 [Solifenacin succinate] | 0.27 |
| C=CC[C@@H]1/C=C(\C)C[C@H](C)C[C@H](OC)[C@H]2O[C@@](O)(C(=O)C(=O)N3CCCC[C@H]3C(=O)O[C@H](/C(C)=C/[C@@H]3CC[C@@H](O)[C@H](OC)C3)[C@H](C)[C@@H](O)CC1=O)[C@H](C)C[C@@H]2OC [Tacrolimus (FK506)] | 0.93 |
| CCc1c2c(nc3ccc(OC(=O)N4CCC(N5CCCCC5)CC4)cc13)-c1cc3c(c(=O)n1C2)COC(=O)[C@]3(O)CC [Irinotecan HCl Trihydrate] | 0.19 |
| O=C1CN(/N=C/c2ccc(-c3ccc([N+](=O)[O-])cc3)o2)C(=O)N1 [Dantrolene sodium] | 1.59 |
| CN(C)c1cc(NC(=O)CNC(C)(C)C)c(O)c2c1CC1CC3C(N(C)C)C(=O)C(C(N)=O)=C(O)C3(O)C(=O)C1=C2O (stereo not given) [Tigecycline] | -0.64 |
| CCN(CC)CC#CCOC(=O)C(O)(c1ccccc1)C1CCCCC1 (stereo not given) [Oxybutynin chloride] | -0.32 |
| COCCCC/C(=N\OCCN)c1ccc(C(F)(F)F)cc1 [Fluvoxamine maleate] | 0.51 |
| CONC(=O)Nc1ccc(-c2sc3c(c2CN(C)C)c(=O)n(-c2ccc(OC)nn2)c(=O)n3Cc2c(F)cccc2F)cc1 [Relugolix] | -0.08 |
